Source: the supplement of paper PMC6555819

Each sequence was assayed on VDR:RXRa (NR concentration 270 nM, RXRa partner concentration 90 nM) (assay: PBM binding z-score (relative to random genomic background probes); higher = stronger binding; sequences stand for … in GC…GCGATTGACAGCGTAGAATGAAGG).
Method: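 Protein-binding microarray (Agilent 4x180K custom design, double-stranded 60-nt probes: 5' GC cap, 34-nt variable region, 24-nt constant primer region; full probe sequence given). Purified or IVT nuclear receptor:RXRα heterodimers (3:1 NR:RXRα, mostly 270:90 nM) or homodimers were incubated for 1 h in PBS with 2% milk and no ligand, then detected with Alexa488 antibodies. Fluorescence from o1-orientation probes (~5 replicates averaged) was converted to z-scores against 500 random hg19 background probes. Variable regions are seed direct-repeat (DR0–DR5) sites, all their single-nucleotide variants and half-site ablations.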

Row | Sequence | PBM binding z-score
1 | ATCTCTAGGTCAAGATAGTTCAGTGAATGCAAAT | 4.44
2 | GGAACGAGGGCAAAGATGATAGCATCTGTCGACG | 0.573
3 | TAAGACAGGTGAAGGTAACTCAGGTACGCAGTCG | 0.46
4 | ACTCGGAGGACAAAGGACAGAGCTACGCCAGTGA | -0.523
5 | TCATATAGGTAAGTGCTAGGTGAAAGTCCGATCT | 0.679
6 | CCTATTAGATGACCATAAGGGCAACCGAAGCTCG | 0.352
7 | ATCTCTAGGTAAGACTCAGTTCAGTGGAGAACGC | 0.529
8 | CCTCCTGGGCCAAAAAGGTCATTGATGCCGATAA | 4.94
9 | ATCTCTAAGTAACAAGTTCAGTGAAAGAGAGGAC | 1.87
10 | CTCGAAAGGTCGGTTGATGTGAGTATACGGATAA | 1.17
11 | TCTAGTCGGTCACGGAGGTCACACACGACGGGTA | 6.56
12 | GCGGACAGGTGAAACGCAGGTAACTCAGGGTGGC | -0.55
13 | TCTTGTAAATCAATAGAGGTTAAGAAAGTGCGCT | 1.98
14 | ATCGAAAGGTCGGCGAGGTGAGTATACACCGTTT | 4.48
15 | TCTTGTAGCTCAAAGGTTAAGAAAGCCGAAGCCT | 0.581
16 | TAGCATAGGTCATGGGCCAGTATACCACGCGAAC | 3.33
17 | ACAGACAGGTTATGAAGGTAACTCAGGCTATCAT | 1.3
18 | CGTCCTAGGTCAAAGGTCAGTGAAGAGATGACGG | 5.56
19 | GCTAGCAGGCCATTTGGGCCACTCAATGACGGGC | -0.859
20 | TAGCCTTGGTCATGGGCCAGTATACCACGCGAAC | -0.347

Row | Sequence | PBM binding z-score
21 | TCTTGTAGATCAAAGGATAAGAAAGCCGAAGCCT | 0.22
22 | AGTCAAGGTTCATCTAGGTAACGTAAGATATGCT | 4.56
23 | TTACCAAGGTGAGCTGAGGTCGTTGCTCCAACTC | 4.1
24 | CCTACTGGGCCAAAAAGGTCATTGTTGCCGATAA | 4.46
25 | TCTGCTAGGTTAGTTGGTCAGCTAACGAGCTGCC | -0.449
26 | CATACTGGGCCAAAAAGGTCATTGATGCCGATAA | 5.08
27 | ATCGAAAGGTCGAAGGTTAGTATACCCACCCGAA | 3.14
28 | GCATATAGGTAATACAAGGGGAAAGTCCGATTGT | -0.0932
29 | CGTCAAAGTTCAATGTAACGTAACAGAAAGCAGC | 3.74
30 | TCCGACAGGTGAAGGTAACTCAGGTACGCAGTCG | 0.225
31 | CATATTAGTTGACCATAAGGGCAACCGAAGCTCG | 0.551
32 | TCTTGGAGGACACGAAGGTCAGAGCTTTCCAGAG | 2.35
33 | TCGAGTAGATTACCAATGGGGCATTCAGCTTTCT | -0.414
34 | GCTGCTAGGTCAGGTTGATCAGCTAACGGGTACG | 0.431
35 | AGTCAAAGTTCACCAGGTAACGTAAGATTCAGCT | 4.61
36 | ACTAGCAGGCCAAGTTTGGGTCACTTAAACAAAG | 0.715
37 | TATCCAGGGTCAAAGGCCAGAGTACGAATGTCGA | 4.95
38 | CAAACTTGGTCACCGGAAGGTCAAAGTCCGCATG | 3.88
39 | CCTTACGGGTCACTCCAGGTTGTAGCATCGGAGT | 3.62
40 | ATCGCTAGGTAAAAGTTCAGTGAATCCCGAGGAT | 0.809
